Experimental data published in PubChem BioAssay (NCI).
Compounds without any hit were thinned out: in the full panel of roughly 83,000, 20% have a hit.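 A percent growth of 40 corresponds to 60% growth inhibition; 0 means no net growth; -100 means all cells died. Active threshold: below 10.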 Values without a mark were called inactive. Activity calls are given as the source filed them.

How the values were obtained:
Assay in all cases: NCI-60 one-dose screen, 48 h (100 = growth as untreated, 0 = no growth, -100 = all killed)
Details in all cases: 10 µM unless noted
[1] = system: HCT-15 colon
[2] = system: HT29 colon
[3] = system: SNB-75 CNS
[4] = system: SNB-19 CNS
[5] = system: U251 CNS
[6] = system: PC-3 prostate
[7] = system: LOX IMVI melanoma
[8] = system: SK-MEL-2 melanoma
[9] = system: EKVX NSCLC
[10] = system: UO-31 renal
[11] = system: TK-10 renal
[12] = system: ACHN renal
[13] = system: CAKI-1 renal
[14] = system: A498 renal
[15] = system: CCRF-CEM leukemia
[16] = system: MOLT-4 leukemia
[17] = system: SK-MEL-28 melanoma
[18] = system: SN12C renal

| Compound | growth [1] | growth [2] | growth [3] | growth [4] | growth [5] | growth [6] | growth [7] | growth [8] | growth [9] | growth [10] | growth [11] | growth [12] | growth [13] | growth [14] | growth [15] | growth [16] | growth [17] | growth [18] |
| --- | --- | --- | --- | --- | --- | --- | --- | --- | --- | --- | --- | --- | --- | --- | --- | --- | --- | --- |
| COc1ccc(CN2c3ccccc3Oc3ccccc32)cc1F | 47.4% | 11.2% | 47.9% | 67.8% | 39.5% | 64.8% | 59% | 10% | 60.7% | 53.3% | 74.2% | 81% | 59.3% | 54.3% | 66.7% | 42% | – | – |
| O=c1cc(/C(=C2/C=CC=N2)c2ccc[nH]2)c2cc(Cl)ccc2o1 | 35.1% | 47.9% | 24.6% | 25.7% | 14.4% | 38.9% | 34.3% | 62.4% | 44.8% | 41% | 63% | 48% | 55.7% | 10.8% | 28.3% | 7.2% (active) | 61.8% | – |
| COc1ccc2c(c1)C(=O)/C(=C/c1cccnc1)CC2 | 92.8% | 92.5% | 91.6% | 88.7% | 86.7% | 101% | 88.5% | 97.7% | 96.5% | 92.3% | 97.7% | 88.5% | 90.8% | 100% | 68% | 82.4% | – | – |
| CC/C=C\C/C=C\C[C@H]1C/C=C2/C(=O)C=C[C@@H]2C/C=C\CCC(=O)O1 | 0.621% (active) | -40.5% (active) | 64% | 28% | -23.2% (active) | 2.76% (active) | -59.7% (active) | -56.9% (active) | 31.4% | -49.7% (active) | 7.69% (active) | -78.9% (active) | 14.5% | 20.7% | -5.47% (active) | 2.83% (active) | – | – |
| C/C1=C\CC[C@@]2(C)O[C@H]2[C@H]2OC(=O)C(CN3CCN(CC4C(=O)O[C@H]5[C@H]4CC/C(C)=C/CC[C@@]4(C)O[C@@H]54)CC3)[C@@H]2CC1 (stereo partly drawn) | 95% | 104% | 85.4% | 99.2% | 94% | 92% | 93.7% | 107% | 96.8% | 96.7% | 89.7% | 87.1% | 94% | 114% | 58% | 84.3% | – | – |
| CN1CCN(c2nc(NCCCCNc3ccnc4cc(Cl)ccc34)c3ccccc3n2)CC1 | 37.4% | 4.42% (active) | 76.9% | 53.5% | 2.52% (active) | 66.3% | 2.66% (active) | 87.3% | 80.7% | 46.1% | 73% | 74.3% | – | 71.1% | 35.3% | 43.9% | -0.901% (active) | 79.8% |
| COc1cc2c(cc1O)CC[C@@H]1[C@@H]2CC[C@]2(C)[C@@H](OCCCN(C)C)CC[C@@H]12 | -54.6% (active) | -90.8% (active) | -65.4% (active) | -20.6% (active) | -74.2% (active) | -18.6% (active) | -91.5% (active) | -85.9% (active) | 0.0282% (active) | -79.6% (active) | -6.67% (active) | -62.8% (active) | 10.9% | -53.6% (active) | -7.19% (active) | -21.1% (active) | – | – |
| COc1ccc(CN2c3ccccc3Oc3ccccc32)cc1O | 28.1% | 72.7% | 27.4% | 34.9% | 24% | 31.4% | 39.5% | -6.69% (active) | 35% | 32.5% | 64.4% | 36.1% | 39.4% | 106% | 12.5% | 24.9% | – | – |
| CCOC(=O)c1sc(Nc2ccc(Cl)cc2)nc1C | 13.1% | 4.65% (active) | -11.2% (active) | 37% | 13.5% | 14.2% | 9.91% (active) | -0.883% (active) | 7.71% (active) | -9.64% (active) | 26.5% | 14.3% | 10.4% | -32.9% (active) | 17.8% | 10.7% | – | – |
| CCN(CC)c1ccc2c(c1)Oc1nc(N)c(C#N)c(N)c1C2Sc1ccc(SC)cc1 (stereo not drawn) | -14.3% (active) | -76.6% (active) | -54.9% (active) | -64.1% (active) | -92% (active) | -28.5% (active) | -96.9% (active) | -59.6% (active) | -3.97% (active) | -79.8% (active) | -35.7% (active) | -46.5% (active) | – | 90% | -15.5% (active) | -10.7% (active) | -9.16% (active) | -13.4% (active) |
| NC(=NCCCC1(c2ccccc2)CCCC1)Nc1ccc(Cl)cc1 | 28.9% | -15.4% (active) | 41.1% | 55.9% | -26.6% (active) | 43.3% | -50% (active) | 35.3% | 78.4% | 58.5% | 71.1% | 34.7% | 64.9% | 83.1% | 4.14% (active) | -0.285% (active) | – | – |
| COc1ccc(/C=C\c2cc(OC)c(OC)c(OC)c2)cc1OCC(=O)Nc1ccc2nc(C)sc2c1 | 28.3% | 29.2% | 26.9% | 57.4% | 38.3% | 23.4% | 49.6% | -1.27% (active) | 66.8% | 5.67% (active) | 1.02% (active) | 47.1% | 23% | 80.1% | 15.5% | 22.7% | – | 51.8% |
| C=C1C(=O)O[C@H]2[C@H]1CC/C(COC(=O)NCc1ccc(OC)c(OC)c1)=C\CC[C@@]1(C)O[C@@H]21 | 50.7% | 28.8% | 58.7% | 87.2% | 86.5% | 78.4% | 69.4% | 85.1% | 65.9% | 56.7% | 50.9% | 6.25% (active) | 32.9% | 86.9% | -7.86% (active) | 39.4% | – | – |
| c1ccc2[nH]c(-c3ccc(Nc4nc(N5CCCC5)nc5[nH]ncc45)cc3)nc2c1 | -36.2% (active) | -49.1% (active) | -79.2% (active) | 15.5% | -66.1% (active) | 0.946% (active) | -84.4% (active) | -48.1% (active) | -8.31% (active) | -27.1% (active) | -6.9% (active) | -58.3% (active) | -22.3% (active) | 94.5% | -29.7% (active) | -44.1% (active) | – | – |
| COc1cccc2c1C(=O)c1c(O)c3c(c(O)c1C2=O)C[C@](O)(C(=O)CO)C[C@H]3O[C@@H]1C[C@@H](NC(=O)CCCN(C)C2(c3ccc(F)cc3)CC3CCC2C3)[C@H](O)[C@@H](C)O1 (stereo partly drawn) | 3.39% (active) | -61.2% (active) | 30% | -66% (active) | -98% (active) | -76.7% (active) | -94.4% (active) | 47.1% | -46.3% (active) | 71.7% | 54.6% | -86% (active) | 61.9% | 52.5% | -29% (active) | -37% (active) | – | – |
| Cc1cc(N2CCCCC2)nc(NC2CCCC(Nc3ccnc4cc(Cl)ccc34)C2)n1 (stereo not drawn) | -67.6% (active) | -59.9% (active) | -80.9% (active) | -20.7% (active) | -97.4% (active) | -72.8% (active) | -84.9% (active) | -77% (active) | 7.48% (active) | -99% (active) | -61.8% (active) | -86.2% (active) | – | -29% (active) | -17.8% (active) | -28.2% (active) | -84% (active) | -74.9% (active) |
| CC1=CC(=NN=c2cc(C)n([O-])c(C)c2)C=C(C)[N+]1=O | 94.4% | 74.6% | 64.7% | 103% | 91.2% | 91.9% | 41.7% | – | 110% | 85.7% | – | 110% | 98.2% | 124% | 91.7% | 81.7% | 80.8% | 92.1% |
| NC(=NCCCOc1ccc(Cl)cc1)Nc1ccc(Cl)cc1 | 56% | 1.24% (active) | 44.8% | 19.3% | 41.2% | 26.7% | 40.3% | 24.1% | 44.4% | 37% | 45.8% | 2.74% (active) | 19.3% | -12% (active) | 6.02% (active) | 4.83% (active) | – | – |
